Values joined by “and” are separate entries in the source; they are usually repeats but may differ in a detail not shown here. Equal values may be shown once. Screen size: about 360,000 compounds; about 3,000 (0.83%) were called active. No stated cut-off is given here; in the data, active means inhibition above about 50%; inactive means the rest. What follows is part of a selection rich in actives, with near analogues and random picks from the rest. The source holds several records for some structures; these can differ, active in one and inactive in another.
These compounds were tested against DNA (cytosine-5)-methyltransferase 1 (Homo sapiens) (UniProt P26358) (assay: inhibition of DNA methyltransferase DNMT1 – biochemical, molecular beacon, fluorescence, HinP1I cleavage, uHTS, primary screen (AID 588458)). Details: at 10 µM, stronger effect = higher value.
DNA (cytosine-5)-methyltransferase 1 (Homo sapiens), sequence (P26358 504-1616 limits assumed): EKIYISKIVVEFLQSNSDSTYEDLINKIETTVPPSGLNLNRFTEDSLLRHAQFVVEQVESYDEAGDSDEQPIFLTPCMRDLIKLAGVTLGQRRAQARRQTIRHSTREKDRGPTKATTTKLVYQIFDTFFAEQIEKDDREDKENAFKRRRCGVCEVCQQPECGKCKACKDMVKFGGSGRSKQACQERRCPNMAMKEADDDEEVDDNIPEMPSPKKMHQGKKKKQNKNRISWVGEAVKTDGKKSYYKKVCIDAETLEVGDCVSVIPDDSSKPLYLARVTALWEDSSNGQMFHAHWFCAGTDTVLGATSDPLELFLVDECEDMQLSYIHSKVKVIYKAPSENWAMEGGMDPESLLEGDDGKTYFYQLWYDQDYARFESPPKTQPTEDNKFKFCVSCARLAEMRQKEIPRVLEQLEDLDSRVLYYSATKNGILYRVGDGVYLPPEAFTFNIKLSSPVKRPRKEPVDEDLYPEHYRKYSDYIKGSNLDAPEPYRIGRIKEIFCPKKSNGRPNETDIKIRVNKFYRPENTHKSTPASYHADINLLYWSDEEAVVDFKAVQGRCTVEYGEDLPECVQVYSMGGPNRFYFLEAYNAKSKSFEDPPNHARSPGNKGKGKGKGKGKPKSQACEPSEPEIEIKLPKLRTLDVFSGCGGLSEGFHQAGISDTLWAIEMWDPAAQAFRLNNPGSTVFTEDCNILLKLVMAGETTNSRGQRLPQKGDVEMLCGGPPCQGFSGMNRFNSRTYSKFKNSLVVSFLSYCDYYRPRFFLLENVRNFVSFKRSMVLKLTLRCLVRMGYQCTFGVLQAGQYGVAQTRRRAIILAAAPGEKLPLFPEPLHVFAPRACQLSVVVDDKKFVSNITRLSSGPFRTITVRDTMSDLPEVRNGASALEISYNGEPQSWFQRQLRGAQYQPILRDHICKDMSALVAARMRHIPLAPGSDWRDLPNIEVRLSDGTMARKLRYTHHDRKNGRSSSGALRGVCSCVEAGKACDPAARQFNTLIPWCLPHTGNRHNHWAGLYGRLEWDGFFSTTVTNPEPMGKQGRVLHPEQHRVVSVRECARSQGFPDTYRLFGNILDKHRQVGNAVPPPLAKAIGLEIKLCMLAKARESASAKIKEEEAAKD

Inhibition (reported as % activation of signal), inactive:
COc1cccc(/C=C2\SC(=N)N(c3ccc(F)cc3)C2=O)c1 29.4%
COc1ccc(Cl)cc1NC(=O)COC(=O)c1ccc(Br)o1 -6%
CCN1C(=O)c2cccc3c(S(=O)(=O)Nc4ccccc4O)ccc1c23 -3.81%
CCCn1nc(C(=O)OCc2nc(N)nc(Nc3ccccc3C)n2)c2ccccc2c1=O -3.44%
CC(C(=O)Nc1ccc(O)c(C(=O)O)c1)N1C(=O)/C(=C/c2cccs2)SC1=S (stereo not given) -9.71%
CC(=O)OC[C@@H]1CN(Cc2ccccc2)C[C@H](n2cnc3c(NCc4ccco4)ncnc32)O1 -4.87%
Cc1nnc(N/N=C/c2ccccn2)[nH]c1=O 5.44%
CC(C(=O)NC1CCS(=O)(=O)C1)N1C(=O)/C(=C/c2ccc(Cl)cc2)SC1=S (stereo not given) -2.43%
CCC(=O)Nc1cccc(C2=NOC3(C2)C[C@@H](C(N)=O)N(C(=O)c2cc([N+](=O)[O-])cc([N+](=O)[O-])c2C)C3)c1 (stereo not given in full) 4.19%
CN(C)/C=C(/C(=O)c1ccccc1)S(=O)(=O)c1ccc(Cl)cc1 -1.72%
O=C(NCc1ccncc1)C1CCCN(S(=O)(=O)c2ccc(Br)cc2)C1 (stereo not given) -0.42%
CCCC(C(=O)NCc1ccco1)N(C(=O)CNS(=O)(=O)c1ccccc1)C1CCCC1 (stereo not given) 0.13%
C=CCN1CCN(C(=O)CCCc2ccccc2)CC1 0.85%
COc1ccc(C)cc1N(C(=O)Cn1nnc(-c2ccc(C)o2)n1)C(C(=O)NC1CCCC1)c1ccncc1 (stereo not given) 0.4%
CC(C)NC(=O)NC(=O)COC(=O)c1ccc(NC(=O)CC#N)cc1 -1.52%
CC(=O)Nc1ccc(Sc2ccccc2C(=O)N2CCCC2)cn1 -0.06%
C=C(Br)CN1CCN(CC(=C)Br)CC1 1.67%
CC(C)C(=O)Nc1ccc2c(c1)oc1ccccc12 -5.97%
CCCNC(=O)c1cnc(-c2ccccc2)nc1-c1ccccc1 0.2%
CCCc1nc(-c2cc3cc(C)ccc3[nH]c2=O)no1 -2.69%
CC(=O)Nc1cccc(C(=O)OCC(=O)Nc2nnc(-c3ccccc3)o2)c1 1.02%
CN(C(=O)CC1C(=O)NCCN1Cc1ccc(F)cc1Cl)C1CCCCC1 (stereo not given) -5.76%
CC(=O)N1CCN(C(=O)c2cc(-c3ccc(C)o3)nc3ccccc23)CC1 1.05%
O=C1CC(c2ccccc2)CC(O)=C1C=NCCN1CCOCC1 (stereo not given) 0.18%
CCCCNC(=O)C1CCCNC1=O (stereo not given) 2.28%
O=C(CCC(=O)N/N=C/c1ccc(Br)o1)N/N=C/c1ccc(Br)o1 17%
CCN(C(=O)CSc1nc2ccccc2n1CC)C1CCS(=O)(=O)C1 (stereo not given) 0.17%
CCOC(=O)C1=CCC(c2ccc(F)cc2)N(S(=O)(=O)c2ccc(C)cc2)C1 (stereo not given) 6.68%
COc1ccc(NC(=O)COc2ccc(C(=O)OCC(=O)N(C)C3CCS(=O)(=O)C3)cc2OC)cc1 (stereo not given) 8.48%
O=C(CCc1n[nH]c(=O)[nH]c1=O)N/N=C/c1ccc(Br)o1 5.93%
O=S(=O)(c1cccc(-c2nnc(SC(F)F)n2-c2ccccc2)c1)N1CCCCC1 -1.8%
CCCOc1ccc(Cc2c(Cl)nc(SC)nc2NC)cc1 5.36%
CCOc1cc(CNCCN(C)C)c(Cl)cc1OCC(=O)NCCc1ccccc1 2.37%
O=C(CC1C(=O)NCCN1Cc1ccc(-c2ccccc2)cc1)NCc1ccncc1 (stereo not given) -12.2%
CC1CCCCN1C(=O)CCS(=O)(=O)Cc1ccccc1 (stereo not given) -2.02%
Cc1noc(C)c1CSCC(=O)N(CCC(C)C)c1c(N)n(Cc2ccccc2)c(=O)[nH]c1=O -0.4%
COc1ccc2[nH]c3nc(SCC(=O)NC4CC4)nnc3c2c1 2.16%
COc1ccc(C2=NOC(C(=O)NCc3ccco3)C2)cc1OC (stereo not given) 1.36%
CC1C(=O)N(Cc2cn(CC3CCCCC3)nn2)CCS(=O)(=O)N1Cc1ccc(-c2cccc(N(C)C)c2)cc1 (stereo not given) -9.42%
COCCn1cnnc1SCC(=O)Nc1cccc(S(=O)(=O)N2CCCCC2)c1 -1.49%
O=C(O)CSc1ccc(S(=O)(=O)N2CCCC2)cn1 -4.98%
CCC(C)(C)NC(=O)CN(C(=O)CCC(=O)Nc1cc(C)ccn1)c1ccc2c(c1)OCCO2 -0.26%
N#CCC(=O)Nc1ccc(C(=O)OCC(=O)Nc2sc3c(c2C#N)CCCC3)cc1 -11.8%
Cc1cc2c(cc1C)N1C(=O)c3cc4ccccc4cc3NC(=O)C1C(=O)N2 (stereo not given) 40.5%
Cc1ccc2[nH]c(=O)c(CN3CCCCC3)c(-c3ccccc3)c2c1 -7.9%
CN1CCN(C(=O)c2ccccc2NC(=O)COc2ccccc2Cl)CC1 0.74%
O=C(Nc1ccc(Cl)cc1)c1cccc(OC(=S)N2CCOCC2)c1 0.14%
O=C(COC(=O)CCc1c[nH]c2ccccc12)Nc1cccc(Cl)c1 -4.28%
COc1cc2c(cc1O)C(SC)=NC(C)(C)C2 0.55%
O=C(O)c1cc(S(=O)(=O)N2CCCCCC2)c(Cl)cc1Cl 0.43%
CCCOc1ccc2c3c(c(=O)oc2c1OCCC)CCC3 5.15%
O=C(COC(=O)C1CCCCC1)Nc1ccc([N+](=O)[O-])cc1 -1.74%
N#Cc1c(C(F)(F)F)cc(-c2cccs2)nc1N1CCCCC1 -1.64%
CCOC(=O)C1CCCN(C(=O)CSc2nnc3nc(C)cc(C)n23)C1 (stereo not given) 0.98%
CCOC(=O)c1cccc(NC(=O)c2ccc(F)cc2F)c1 2.92%
CC(=O)N1CCc2cc(Br)cc(S(=O)(=O)CCC(=O)Nc3c(C)n(C)n(-c4ccccc4)c3=O)c21 0.99%
CC1CCN(C(=O)CCc2nnc3ccc(NCc4ccco4)nn23)CC1 -2.17%
C=CC[C@H](CC(=O)NCCO)C(=O)N[C@@H](COC(=O)[C@@H](CC=C)Cc1ccc(F)cc1)Cc1c[nH]c2ccccc12 -10.1%
CC1(C(=O)NCc2ccc(F)c(F)c2)Cc2c(-c3ccc4c(c3)OCO4)ccnc2O1 (stereo not given) -0.89%
C/C=C\C=C\C(=O)N1CC2(CC(c3cccc(NC(=O)/C(C)=C\C)c3)=NO2)C[C@H]1C(N)=O (stereo not given in full) -7.28%
CNc1ccc(SC#N)cc1 -16.1%
COC(=O)/C(=C\Nc1ccccc1)NC(=O)c1ccc(Cl)cc1Cl -1%
COC(=O)c1ccc(C(=O)NC2CC(C)(C)Cc3c2cnn3-c2ccc(F)cc2)nc1 (stereo not given) -1.04%
CCCn1nc(C(=O)NNC(=O)CCOc2ccccc2OCC)c2ccccc2c1=O 0.9%
NC(=S)NN=Cc1ccc(OC(=O)COc2cc(Cl)c(Cl)cc2Cl)cn1 -3.17%
O=C(NC1(C(F)(F)F)NC(=O)N(Cc2cccnc2)C1=O)c1ccccc1Cl (stereo not given) 5.41%
CC(C)C1CC2=C(C(=O)OC(C)(C)O2)C(c2ccc(F)cc2)O1 (stereo not given) 0.41%
CCc1ccccc1NC(=O)CN(C)C(=O)c1cc(C2CC2)nn1-c1ccccc1 -2.35%
COC(=O)c1ccc(COc2ccc(/C=C/C(=O)c3ccc(OC)c(CSCC(=O)O)c3)cc2OC)cc1 11.9%
Cc1c(C(=O)NCc2ccc(C#N)cc2)sc(=O)n1Cc1ccc(C(=O)N(C)C)cc1 4.99%

Inhibition (reported as % activation of signal), active:
O=C(CCS(=O)(=O)c1ccc(Br)cc1)NCCc1ccc(Cl)cc1 68.7%
COc1ccc(Cl)cc1NC(=O)CCS(=O)(=O)c1ccc(Br)cc1 94.1%
COc1ccc2sc(-c3ccc(S(C)(=O)=O)cc3)c(-c3ccc(C(N)=O)cc3)c2c1 86.5%
CCc1nn(-c2cc(Oc3cccc4ccccc34)nc(-c3ccccc3)n2)c(N)c1C#N 56.2%
CC(=O)Nc1ccc(Nc2c3ccccc3nc3ccccc23)cc1 57.2%
C=C1c2c(Cl)ccc(O)c2C(O)=C2C(=O)[C@]3(O)C(O)=C(C(N)=O)C(=O)[C@@H](N(C)C)[C@@H]3[C@@H](O)C12 (stereo not given in full) 94.6%
COc1ccc2c(c1)c(=O)c(C(=O)c1ccc(Cl)cc1)cn2CC(=O)Nc1ccc(F)cc1 59.8%
O=C(CN1CCCSc2ccccc21)N1CCN(S(=O)(=O)c2cccc(F)c2)CC1 89.2%
CCN1CCN(Cc2nc3c(c(=O)n(C)c(=O)n3C)n2CC(=O)c2ccccc2)CC1 75.4%
O=C(COC(=O)/C=C/c1cn(-c2ccccc2)nc1-c1cccnc1)Nc1ccc(Cl)cc1Cl 56%
C=CCn1c(=NC(=O)c2ccc(S(=O)(=O)N3CCCC3)cc2)sc2cc(NC(C)=O)ccc21 57.7%
CCOC(=O)c1cccc(NC(=O)C2CCCN(S(=O)(=O)c3cnc[nH]3)C2)c1 (stereo not given) 76.5%
CCCCCCc1cc2cc(-c3nnc(-c4ccccc4)o3)c(=O)oc2cc1O 88.6%
COc1ccc(CC(=O)Nc2ccc(-c3nnc(-c4ccc(C)cc4)o3)cc2)cc1 58.3%
Cc1ccc(N=C2NC(=O)/C(=C/C=C/c3ccco3)S2)cc1C 71.1%
COCCNC(=O)Nc1ccc2nc(-c3ccco3)c(-c3ccco3)nc2c1 110%
O=C1CCCC(O)=C1C=NCCc1ccccc1 60.8%
O=C(COC(=O)c1cccc(Br)c1)Nc1cccc2c1C(=O)c1ccccc1C2=O 51%
Cc1ccc(OCC(=O)Nc2ccc(-c3nnc(-c4ccco4)o3)cc2)cc1 56%

Inhibition (reported as % activation of signal), 86.5% (active) and -2.35% (inactive):
Cc1onc(-c2ccccc2)c1C(=O)Nc1ccccc1C#N

— PubChem BioAssay AID588458 (Sanford-Burnham Center for Chemical Genomics, 2011)
